# Inconclusive results are not listed. Calls of active or inactive are those of the source. Calls come from the whole dose curve; as a rule, active = well fitted curve in the direction sought with a large enough effect; inconclusive = small, poorly fitted or top-dose-only effect, or another doubt; inactive = no such curve, though single readings can be large; an effect the other way counts as inactive or inconclusive.
# Target: Luciferin 4-monooxygenase (Photinus pyralis) (UniProt P08659)
# Assay: Biochemical firefly luciferase enzyme assay for NPC (AID 624030);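 note: purified P. pyralis luciferase at 10 nM with luciferin and ATP substrate; 0% = DMSO and -100% = full luciferase inhibition by PTC124 control; nearly all actives have a fitted effect of over 70% in size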
# Settings: purified P. pyralis luciferase, luminescence, 5 min; series mostly up to 58.6 µM; activity change, negative = inhibition: at the top concentration
# Procedure, shortened: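 Direct inhibition of firefly luciferase enzyme (10 nM final, 50 mM Tris Acetate) assessed by luminescence within 5 minutes. Percent activity scaled between DMSO and PTC124 positive control, with concentration-effect curves classified by fit quality and response.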
# Chain of Luciferin 4-monooxygenase (Photinus pyralis) (P08659 whole entry, looked up): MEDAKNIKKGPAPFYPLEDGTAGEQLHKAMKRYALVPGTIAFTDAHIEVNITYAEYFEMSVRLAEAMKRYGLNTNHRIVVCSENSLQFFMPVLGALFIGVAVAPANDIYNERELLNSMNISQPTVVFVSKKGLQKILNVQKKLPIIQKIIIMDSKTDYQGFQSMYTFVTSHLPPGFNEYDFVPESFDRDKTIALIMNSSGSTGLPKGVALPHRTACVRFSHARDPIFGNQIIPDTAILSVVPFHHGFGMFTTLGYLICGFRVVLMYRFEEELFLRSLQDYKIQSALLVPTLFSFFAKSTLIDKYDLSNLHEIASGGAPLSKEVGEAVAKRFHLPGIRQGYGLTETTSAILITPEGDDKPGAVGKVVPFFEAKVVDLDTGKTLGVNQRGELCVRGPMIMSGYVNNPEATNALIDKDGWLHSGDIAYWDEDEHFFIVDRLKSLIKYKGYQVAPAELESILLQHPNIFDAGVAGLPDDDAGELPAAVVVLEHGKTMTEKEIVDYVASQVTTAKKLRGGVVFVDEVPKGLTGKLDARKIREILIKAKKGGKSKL
row,Compound,"activity change, negative = inhibition"
1,CN1C[C@H](C(=O)N[C@]2(C)O[C@@]3(O)[C@@H]4CCCN4C(=O)[C@H](Cc4ccccc4)N3C2=O)C[C@@H]2c3cccc4[nH]cc(c34)C[C@H]21,-2.02% (inactive)
2,O=C1NCN(c2ccccc2)C12CCN(CCCC(c1ccc(F)cc1)c1ccc(F)cc1)CC2,15.4% (inactive)
3,COC(=O)[C@@H](N)Cc1ccc(O)c(O)c1,4.94% (inactive)
4,CCOC(=O)C1=C(C)NC(C)=C(C(=O)OC)C1c1cccc(Cl)c1Cl (stereo unspecified),-6.48% (inactive)
5,Cc1ccc(/C(=C\CN2CCCC2)c2ccccn2)cc1,0.436% (inactive)
6,CCCC(C(=O)OCCN(CC)CC)(c1ccccc1)c1ccccc1,7.09% (inactive)
7,O=C1CC2(CCCC2)CC(=O)N1CCCCN1CCN(c2ncccn2)CC1,3.31% (inactive)
8,Nc1nc(N)c2nc(-c3ccccc3)c(N)nc2n1,-6.52% (inactive)
9,CCc1cccc(N(C)C(N)=Nc2cccc3ccccc23)c1,4.24% (inactive)
10,C[C@H](CS)C(=O)N1CCC[C@H]1C(=O)O,-3.76% (inactive)
11,O=C(CCCN1CCC(O)(c2cccc(C(F)(F)F)c2)CC1)c1ccc(F)cc1,-3.96% (inactive)

# Test system: not listed separately
# Assay: S16 Schwann cell PMP22 intronic element firefly luciferase assay (AID 624032); note: nearly all actives have a fitted effect of over 30% in size; note: potency is the fitted concentration of half-maximal effect;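 for activity change, negative = inhibition: plate controls were DMSO for no effect and PTC124 positive control mean for full effect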
# Settings: S16 rat Schwann cells, PMP22 element FLuc, 24 h; series mostly up to 57.5 µM; activity change, negative = inhibition: at the top concentration
# Procedure, shortened: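 Luciferase reporter of PMP22 intronic-element expression in stably transfected S16 rat Schwann cells, read by ONE-Glo luminescence after 24 h compound exposure at 37 C. Activity scaled between DMSO (0%) and positive-control PTC124; concentration-effect curves quality-classified.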
Compound,Potency,"activity change, negative = inhibition"
CCNC(=O)N1CCN(CCCC(c2ccc(F)cc2)c2ccc(F)cc2)CC1,1.44 µM (active),–
CN/C(=C\[N+](=O)[O-])NCCSCc1ccc(CN(C)C)o1,–,6.57% (inactive)
CC[N+](C)(C)c1cccc(O)c1,–,2.14% [at 25.7 µM] (inactive)
COC(=O)C1=C(C)NC(C)=C(C(=O)OCCN(C)Cc2ccccc2)C1c1cccc([N+](=O)[O-])c1 (stereo unspecified),5.1 µM (active),–
c1cnc(N2CCN(Cc3ccc4c(c3)OCO4)CC2)nc1,–,46.6% (inactive)
CC(C)[N+](C)(CCOC(=O)C1c2ccccc2Oc2ccccc21)C(C)C,–,-6.64% (inactive)
CN(C)CCN(Cc1cccs1)c1ccccn1,–,18.4% (inactive)
Nc1c2c(nc3ccccc13)CCCC2O (stereo unspecified),–,-17.3% (inactive)
NCCCNCCSP(=O)(O)O,–,-7.54% (inactive)
CCN(CC)CCNC(=O)c1cc(S(C)(=O)=O)ccc1OC,–,13% [at 25.7 µM] (inactive)
CN1CCN(C2=Nc3ccccc3Oc3ccc(Cl)cc32)CC1,–,21.4% [at 25.7 µM] (inactive)
CSc1ccc(C(=O)c2[nH]c(=O)[nH]c2C)cc1,–,28.7% (inactive)
O=C1NCN(c2ccccc2)C12CCN(CCCC(c1ccc(F)cc1)c1ccc(F)cc1)CC2,25.6 µM (active),–
COC(=O)[C@@H](N)Cc1ccc(O)c(O)c1,–,2.02% (inactive)
CCCC(C(=O)OCCN(CC)CC)(c1ccccc1)c1ccccc1,–,-5.77% (inactive)
O=C1CC2(CCCC2)CC(=O)N1CCCCN1CCN(c2ncccn2)CC1,–,20.4% (inactive)
Nc1nc(N)c2nc(-c3ccccc3)c(N)nc2n1,–,-3.94% (inactive)
CCc1cccc(N(C)C(N)=Nc2cccc3ccccc23)c1,–,-27.6% (inactive)
C[C@H](CS)C(=O)N1CCC[C@H]1C(=O)O,–,-2.38% (inactive)
O=C(CCCN1CCC(O)(c2cccc(C(F)(F)F)c2)CC1)c1ccc(F)cc1,–,20.2% (inactive)
